For orientation: inhibition means the relative decrease from the control value, in per cent.

Activity calls are given as the source filed them.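 How the source made its calls, unless noted: active means NADPH fluorescence slope more negative than the mean of all samples by about 3 SD, 99.7% confidence; inactive means the rest.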

The values below come from PubChem BioAssay.

Test [1] is described as follows: inhibitors of TNFa-induced NFkB p65 translocation, primary screen, imaging, HUVEC, MLSMR starter and 10KST1 sets (AID 438;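 active means inhibition above 20% together with a positive visual image hit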;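 further: compound added about 3h40 before a 20 min TNFalpha stimulation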;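 on inhibition: signal is the nuclear over cytoplasmic p65 intensity ratio per well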). The note with it: HUVEC TNFa-induced p65 nuclear translocation; cell count: measured here: nuclei count (cytotoxicity indicator), at 2.08 µM; inhibition: at 2 µM, stronger effect = higher value, 0% TNFa-plus-vehicle, 100% no-TNFa wells.
Test [2] in a line: inhibitors of mutant huntingtin aggregation, primary screen, imaging, exon1htt(103Q)mCFP cells, high-content imaging (AID 483;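 active means visual image review flags a hit and inhibition of aggregation exceeds 20%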;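 further: compound exposure lasted 3 days before fixation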;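 on nuclei count: percent of the per-plate median nuclei count of sample wells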). The settings on record: exon1htt(103Q)mCFP cell line, aggregate imaging, at 2 µM; inhibition of aggregation: stronger effect = higher value; nuclei count: measured here: cell count, toxicity.
The nature of test [3]: inhibitors of E-selectin induction by TNFa, primary screen, imaging, HUVEC, immunofluorescence, MLSMR starter and 10KST1 sets (AID 487;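 active means visually confirmed hit in the image check and inhibition above 20%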;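 on inhibition: signal is fraction of cell area covered by stained E-selectin grains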;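 on nuclei count: 100% = median nuclei count of all wells on the same plate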). The note with it: HUVEC TNFalpha-induced E-selectin immunofluorescence imaging, at 2 µM; inhibition: stronger effect = higher value; nuclei count: measured here: cell number, toxicity.
In test [4] the target is Voltage-gated potassium channel subunit beta-2 (Rattus norvegicus) (UniProt P62483). Description: KvBeta enzyme negative modulators, primary screen, biochemical, NADPH fluorescence (AID 622;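 active means fluorescence slope higher than the sample average by over 3 SD, cut at about -0.22 in these data, passing the limit was not always enough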;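 further: slope of raw intensity against log time taken from 70 to 1610 s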). The settings on record: recombinant KvBeta, 4-cyanobenzaldehyde reduction, at 10 µM, stronger effect = higher value.
For test [5] the target is unchanged. Description: KvBeta positive modulators, primary screen, biochemical, NADPH fluorescence (AID 623).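 Further: fluorescence intensity change per second fitted from 20 to 320 s.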 The note with it: Recombinant KvBeta, NADPH fluorescence decrease slope, 10 min; at 10 µM; stronger effect = lower value.
Test [6] concerns the target Alpha-2C adrenergic receptor (Homo sapiens) (UniProt P18825). As to the kind of experiment: modulators of alpha2C/GIRK thallium flux, primary screen, cell-based, HEK293 alpha2C/GIRK1/2 (AID 624;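 active means fluorescence slope after compound addition differing from the mean of all screened samples at 99.7% confidence, in either direction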;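 further: slope of fluorescence ratio to pre-addition baseline per second over 15 to 24 s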). The settings on record: thallium flux BTC fluorescence, at 10 µM, actives lie on both sides.
Test [7] can be described thus: inhibitors of Sendai virus-induced IRF3 signaling, primary screen, TLR/RLR signaling modifier project, cell-based, Sendai virus stimulus, luciferase, 10K MLSCN set (AID 602276;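 active means inhibition at or above 50% at 10 µM; inactive means inhibition below 50%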;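 further: firefly luciferase from ISG56 promoter only with Renilla not read in this screen; 0% = Sendai virus plus DMSO and 100% = medium plus DMSO without virus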). The settings on record: HEK293 RL24 IRF3 luciferase reporter, at 10 µM, stronger effect = higher value. In general terms: A reporter such as luciferase makes a cellular process visible.
Test [8] in a line: inhibitors of poly I:C-induced TLR3 signaling, primary screen, cell-based, poly I:C stimulus, luciferase, 10K MLSCN set (AID 602277;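 active means inhibition of the reporter signal at or above 50%; inactive means inhibition below 50%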). The settings on record: HEK293-TLR3 RL24 IRF3 luciferase reporter, at 10 µM, stronger effect = higher value.

Voltage-gated potassium channel subunit beta-2 (Rattus norvegicus), sequence (P62483 whole entry, looked up): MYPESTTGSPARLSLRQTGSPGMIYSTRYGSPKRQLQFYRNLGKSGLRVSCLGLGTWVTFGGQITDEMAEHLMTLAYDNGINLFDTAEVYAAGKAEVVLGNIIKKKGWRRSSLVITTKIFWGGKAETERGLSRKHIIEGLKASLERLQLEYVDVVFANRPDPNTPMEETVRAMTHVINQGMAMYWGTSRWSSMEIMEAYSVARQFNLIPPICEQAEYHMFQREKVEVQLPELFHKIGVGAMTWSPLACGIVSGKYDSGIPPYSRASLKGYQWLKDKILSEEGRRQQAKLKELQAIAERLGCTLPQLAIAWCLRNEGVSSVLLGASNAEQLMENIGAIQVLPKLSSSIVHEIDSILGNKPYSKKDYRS
Alpha-2C adrenergic receptor (Homo sapiens), sequence (P18825 whole entry, looked up): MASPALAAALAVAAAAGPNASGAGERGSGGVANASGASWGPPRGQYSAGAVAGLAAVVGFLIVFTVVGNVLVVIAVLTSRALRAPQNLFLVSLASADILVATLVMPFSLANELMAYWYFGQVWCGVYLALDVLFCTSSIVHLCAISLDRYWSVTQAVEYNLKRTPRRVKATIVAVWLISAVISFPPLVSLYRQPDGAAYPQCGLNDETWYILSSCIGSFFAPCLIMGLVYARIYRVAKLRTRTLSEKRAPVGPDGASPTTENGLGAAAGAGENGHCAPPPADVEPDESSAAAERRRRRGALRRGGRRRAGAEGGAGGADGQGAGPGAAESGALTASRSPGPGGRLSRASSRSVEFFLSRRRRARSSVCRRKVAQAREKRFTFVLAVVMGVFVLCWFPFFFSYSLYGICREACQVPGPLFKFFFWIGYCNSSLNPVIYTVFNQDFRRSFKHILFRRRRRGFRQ

Consider `CCOC(=O)c1cc2c(=O)n3cccc(C)c3nc2n(CCOC)c1=NC(=O)c1ccncc1`, for which, in test [1], the cell count turned out to be 397. Further, the inhibition in test [1] was -0.2% (inactive); in test [3] it was -4.6% (inactive); in test [7], 16.8% (inactive); in test [8] it was 12.5% (inactive). Further, in test [2], the inhibition of aggregation is -15.8% (inactive). Further, the results for the nuclei count in test [2] and in test [3] were 100% and 96.5%, respectively. In addition, in test [4], the fluorescence slope is -0.346 (inactive). For the same compound, the NADPH fluorescence slope in test [5] is -4.3e-05 (inactive). Also, the slope in test [6] is 0.00713 (inactive).

As to `O=C(Nc1ccc(Br)c2cccnc12)c1ccc(Cn2cc(Cl)cn2)o1`, the cell count in test [1] stood at 357. Further, the inhibition was 9.8% (inactive) in test [1], -76.7% (inactive) in test [3], -9.8% (inactive) in test [7] and -11% (inactive) in test [8]. The inhibition of aggregation in test [2] is 10.4% (inactive). In addition, the nuclei count in test [2] turned out to be 94.8%; in test [3], 99.5%. Also, the fluorescence slope in test [4] was -0.519 (inactive). In addition, in test [5], the NADPH fluorescence slope was -3.6e-05 (inactive). Moreover, the slope in test [6] is 0.00614 (inactive).

For the compound `CC(C)(O)C1=NOC(c2ccccc2)C1` (centres undefined), in test [1], the cell count came to 647. Also, the inhibition in test [1] is -6.5% (inactive); in test [3] it was -43.3% (inactive); in test [7], 6.77% (inactive); in test [8], 22.8% (inactive). Moreover, the inhibition of aggregation in test [2] is -4.9% (inactive). For the same compound, the nuclei count in test [2] is 98.5%; in test [3] it was 99.1%. In test [4], the fluorescence slope was -0.411 (inactive). Further, the NADPH fluorescence slope in test [5] was 1.7e-07 (inactive). For the same compound, the slope in test [6] was 0.00603 (inactive).

For the compound `Cc1cccc2sc(NC(=O)Cn3cccc3)nc12`, the cell count in test [1] is 518. The inhibition in test [1] is -1.1% (inactive); in test [3] it was -13.1% (inactive); in test [7], -3.68% (inactive); in test [8], -14% (inactive). The inhibition of aggregation in test [2] was -6.6% (inactive). Moreover, the nuclei count in test [2] was found to be 59.1%; in test [3], 100%. Further, in test [4], the fluorescence slope is -0.603 (inactive). The NADPH fluorescence slope in test [5] is -2.8e-05 (inactive). For the same compound, the slope in test [6] was 0.0115 (active).

For the compound `CCC1CCc2c(sc3ncnc(N4CCOCC4)c23)C1` (centres undefined), in test [1], the cell count stood at 588. Also, the inhibition was -4.4% (inactive) in test [1], -4% (inactive) in test [3], -6.27% (inactive) in test [7] and 13.8% (inactive) in test [8]. In addition, in test [2], the inhibition of aggregation was -3.1% (inactive). The values for the nuclei count in test [2] and in test [3] were 25.7% and 114%, respectively. Also, the fluorescence slope in test [4] is -0.469 (inactive). Also, the NADPH fluorescence slope in test [5] is -4.6e-05 (inactive). Besides, the slope in test [6] was 0.00589 (inactive).

For the compound `COc1ccccc1C(=O)N1CCN(C(=O)c2ccncc2)CC1`, the cell count in test [1] was 252. Also, the inhibition is 7.8% (inactive) in test [1], 12.3% (inactive) in test [3], 8.46% (inactive) in test [7] and 6.89% (inactive) in test [8]. Moreover, in test [2], the inhibition of aggregation is -2.8% (inactive). Also, the nuclei count in test [2] was determined as 92.4%; in test [3], 76.2%. In addition, in test [4], the fluorescence slope is -0.515 (inactive). In test [5], the NADPH fluorescence slope is -1.9e-05 (inactive). For the same compound, in test [6], the slope is 0.00571 (inactive).

For the compound `COc1ccc(CCNC(=O)C2CCN(C(=O)N(C)C)CC2)cc1OC`, the cell count in test [1] came to 618. The inhibition in test [1] was 0.9% (inactive); in test [3], -74.3% (inactive); in test [7], 6.71% (inactive); in test [8], -1.45% (inactive). Moreover, the inhibition of aggregation in test [2] was 3.5% (inactive). Moreover, the nuclei count in test [2] was determined as 44.3%; in test [3] it was 106%. In addition, the fluorescence slope in test [4] was -0.386 (inactive). The NADPH fluorescence slope in test [5] was -1.9e-05 (inactive). The slope in test [6] is 0.00486 (inactive).

Consider `CCNC(=O)CC1C(=O)N(c2ccccc2)C(=O)N1CCC(C)C` (centres undefined), for which the cell count in test [1] was 339. For the same compound, the inhibition in test [1] is 2.8% (inactive); in test [3], -62.6% (inactive); in test [7], 8.08% (inactive); in test [8], 31.4% (inactive). Moreover, the inhibition of aggregation in test [2] is 3.6% (inactive). Also, the figures for the nuclei count in test [2] and in test [3] were 104% and 97.9%, respectively. The fluorescence slope in test [4] is -0.512 (inactive). Besides, in test [5], the NADPH fluorescence slope is -3.8e-05 (inactive). Besides, the slope in test [6] is 0.00552 (inactive).

On to `O=C(C(c1ccccc1)c1ccccc1)N1CCN(Cc2ccccn2)CC1`, for which the cell count in test [1] was determined as 357. Also, the inhibition in test [1] is -7.5% (inactive); in test [3] it was -11.4% (inactive); in test [7] it was 5.9% (inactive); in test [8] it was 18.2% (inactive). Also, the inhibition of aggregation in test [2] is 3.4% (inactive). In addition, the nuclei count in test [2] came out at 98.4%; in test [3] it was 107%. Besides, the fluorescence slope in test [4] was -0.369 (inactive). In addition, the NADPH fluorescence slope in test [5] is -1.3e-05 (inactive). Further, the slope in test [6] was 0.00484 (inactive).

On to `CC1(C)Cc2ccccc2C(N)=C1C#N`, for which, in test [1], the cell count was 331. Also, the inhibition in test [1] was -0.8% (inactive); in test [3], 9.4% (inactive); in test [7], -11.4% (inactive); in test [8] it was -26.4% (inactive). The inhibition of aggregation in test [2] was 35.2% (active). Moreover, the nuclei count came out at 71.1% in test [2] and 102% in test [3]. Besides, in test [4], the fluorescence slope is -0.479 (inactive). Moreover, the NADPH fluorescence slope in test [5] is 2e-05 (inactive). Further, the slope in test [6] was 0.00508 (inactive).

As for `CCc1cccc(NC(=O)C2CCCN(S(=O)(=O)c3c(C)[nH]c(=O)[nH]c3=O)C2)c1` (centres undefined), the cell count in test [1] is 325. In addition, the inhibition in test [1] was -10.3% (inactive); in test [3], -57.4% (inactive); in test [7], 9.85% (inactive); in test [8], 23.9% (inactive). Further, in test [2], the inhibition of aggregation is 0.8% (inactive). In addition, the results for the nuclei count in test [2] and in test [3] were 106% and 104%, respectively. The fluorescence slope in test [4] is -0.405 (inactive). In addition, in test [5], the NADPH fluorescence slope was -3.6e-05 (inactive). The slope in test [6] is 0.0033 (inactive).

With `CCOC(=O)N1CCC(N2C(=O)c3ccccc3C2Nc2ccc3c(C)cc(=O)oc3c2)CC1` (centres undefined), in test [1], the cell count came out at 654. The inhibition in test [1] is 2.3% (inactive); in test [3] it was -65.6% (inactive); in test [7] it was 14.2% (inactive); in test [8], 18% (inactive). In addition, the inhibition of aggregation in test [2] was -19.4% (inactive). Also, the results for the nuclei count in test [2] and in test [3] were 101% and 121%, respectively. For the same compound, in test [4], the fluorescence slope is -0.0451 (active). The NADPH fluorescence slope in test [5] is -9.7e-08 (inactive). Further, the slope in test [6] was 0.00764 (inactive).

As for `COc1ccc(-c2noc(COc3ccc(C)c(C)c3)n2)cc1OC`, in test [1], the cell count stood at 334. Moreover, the inhibition was 2.7% (inactive) in test [1], 21.9% (inactive) in test [3], -1.39% (inactive) in test [7] and 98.1% (active) in test [8]. For the same compound, the inhibition of aggregation in test [2] was 8.8% (inactive). Besides, the nuclei count is 97.9% in test [2] and 108% in test [3]. For the same compound, the fluorescence slope in test [4] was -0.316 (inactive). The NADPH fluorescence slope in test [5] is -6.4e-05 (inactive). The slope in test [6] was 0.00562 (inactive).

Consider `Cc1cccc(C2CC(c3ccc(Br)cc3)Nc3nc(N)nn32)c1` (centres undefined), for which the cell count in test [1] was 683. Moreover, the inhibition was -15.7% (inactive) in test [1], -5.8% (inactive) in test [3], 20.8% (inactive) in test [7] and 25.1% (inactive) in test [8]. For the same compound, the inhibition of aggregation in test [2] is -3% (inactive). Moreover, the nuclei count is 95.1% in test [2] and 105% in test [3]. For the same compound, in test [4], the fluorescence slope was -0.443 (inactive). The NADPH fluorescence slope in test [5] is -5.3e-05 (inactive). Besides, the slope in test [6] was 0.00633 (inactive).
